Results filed as inconclusive are left out. The source made the active and inactive calls. Calls come from the whole dose curve; as a rule, active = well fitted cell-killing curve with a large enough effect; inconclusive = small, poorly fitted or top-dose-only effect, or effect the other way; inactive = no such curve, though single readings can be large or run the other way.
experiment: Quantitative High-Throughput drug screen in 47 multiple myeloma cell lines against the NCATS MIPE library collection: Karpas417_ECACC cell viability assay (AID 1918961); settings: Karpas417 myeloma viability, CellTiter-Glo ATP luminescence, 48 h; viability (% of DMSO): at 45.8 µM (top of the series)
From the text: PI: Beverly A. Mock Ph.D.
Laboratory of Cancer Biology and Genetics,
Center for Cancer Research, National Cancer Institute,
National Institute of Health, Bethesda, Maryland
Drug resistance and disease progression are common in multiple myeloma (MM) patients, underscoring the need for new therapeutic combinations. […] We hypothesized that effective combinations would reduce MYC expression and enhance p16 activity. […] These preclinical data identify potentially useful drug combinations for evaluation in drug-resistant MM and reveal potential mechanisms of combined drug sensitivity.
Described herein is the primary MIPE qHTS used to cherrypick compounds. Validated compounds were then further tested for potential synergistic activiy.
[1] Peat TJ, Gaikwad SM, Dubois W, Gyabaah-Kessie N, Zhang S, Gorjifard S, Phyo Z, Andres M, Hughitt VK, Simpson RM, Miller MA, Girvin AT, Taylor A, Williams D, D'Antonio N, Zhang Y, Rajagopalan A, Flietner E, Wilson K, Zhang X, Shinn P, Klumpp-Thomas C, McKnight C, Itkin Z, Chen L, Kazandijian D, Zhang J, Michalowski AM, Simmons JK, Keats J, Thomas CJ, Mock BA. Drug combinations identified by high-throughput screening promote cell cycle transition and upregulate Smad pathways in myeloma. Cancer Lett. 2023 Aug 1;568:216284. doi: 10.1016/j.canlet.2023.216284. Epub 2023 Jun 24. PMID: 37356470; PMCID: PMC10408729.
SEQUENCE No. (e.g., 1, 2, 3, etc.); […] (e.g., Cells, Incubation, Reagent, etc.); VALUE and DESCRIPTION.
1; Cells; 5 uL; white, solid bottom 1536-well Greiner assay plate.
2; Compounds; 23 nL; Kalypsis pin tool (Wako USA) equipped with a 1536-well pin head to transfer to the assay plates.
3; Incubation; 48 hours; 37C incubation.
4; Reagent;5uL; CellTiter Glo (Promega).
5; Detector; 425V; Luminescence; Viewlux PerkinElmer.
NOTES (numbers refer to Sequence numbers above)
1. The cell-based screening methods employed in this study were like those previously published. Briefly, the corresponding myeloma cell lines were screened in 1,536-well plates with 500 cells, 5-uL per well for inhibition of cell viability (assessed by measuring ATP levels with CellTiterGlo).
2. NCATS MIPE 4.0 library of approved and investigational drugs were added using the Kalypsis pin tool. Wells treated with DMSO only for 100% viability and media only wells for 0% viability were used as controls.
3. The assay plates were covered and incubated for 48 hours in a 37C, 5% CO2 incubator with controlled humidity.
4. After 48 hours, CellTilter-GloTM luminescent substrate mix (Promega) reagent was added to the assay plate and plates we incubated for 5 min at room temperature.
5. Signal was measured as median relative luminescence units on a ViewLux (PerkinElmer) multiplate reader.
[1] Heske CM, Davis MI, Baumgart JT, Wilson K, Gormally MV, Chen L, Zhang X, Ceribelli M, Duveau DY, Guha R, Ferrer M, Arnaldez FI, Ji J, Tran HL, Zhang Y, Mendoza A, Helman LJ, Thomas CJ. Matrix Screen Identifies Synergistic Combination of PARP Inhibitors and Nicotinamide Phosphoribosyltransferase (NAMPT) Inhibitors in Ewing Sarcoma. Clin Cancer Res. 2017 Dec 1;23(23):7301-7311. doi: 10.1158/1078-0432.CCR-17-1121. Epub 2017 Sep 12. PMID: 28899971; PMCID: PMC6636827.
Potency is the fitted concentration of half-maximal effect.

Row | SMILES | Potency | viability (% of DMSO)
1 | CC12CC3CC(C)(C1)CC(N)(C3)C2 | inactive | 
2 | CCOC(=O)Nc1ccc(NCc2ccc(F)cc2)nc1N | inactive | 
3 | NS(=O)(=O)c1cc2c(cc1Cl)NCNS2(=O)=O | 6.6 nM (active) | 
4 | CN1CCC(=C2c3ccccc3C=Cc3ccccc32)CC1 | inactive | 
5 | Cc1cn([C@H]2C=C[C@@H](CO)O2)c(=O)[nH]c1=O | 10.8 nM (active) | 
6 | CN(C)c1nc(N(C)C)nc(N(C)C)n1 | inactive | 
7 | Clc1ccccc1C(c1ccccc1)(c1ccccc1)n1ccnc1 | 9.3 nM (active) | 
8 | CN1CCC(=C2c3ccccc3CC(=O)c3sccc32)CC1 | inactive | 
9 | COc1ccc2[nH]cc(CCNC(C)=O)c2c1 | inactive | 
10 | CC(C)NCC(O)c1ccc(O)c(O)c1 (stereo unspecified) | 1480 nM (active) | 
11 | CC(C)NCC(O)COc1ccc(CCOCC2CC2)cc1 (stereo unspecified) | inactive | 
12 | CCCCc1oc2ccccc2c1C(=O)c1cc(I)c(OCCN(CC)CC)c(I)c1 | 13200 nM (active) | 
13 | Cc1cn([C@H]2C[C@H](N=[N+]=[N-])[C@@H](CO)O2)c(=O)[nH]c1=O |  | 84.8% (active)
14 | CC[C@@]1(O)C(=O)OCc2c1cc1n(c2=O)Cc2cc3c(CN(C)C)c(O)ccc3nc2-1 | 743 nM (active) | 
15 | CN1C(C(=O)Nc2ccccn2)=C(O)c2ccccc2S1(=O)=O | inactive | 
16 | O=C1c2c(O)ccc(O)c2C(=O)c2c(NCCNCCO)ccc(NCCNCCO)c21 | 16600 nM (active) | 

Row | SMILES | Potency | viability (% of DMSO)
17 | COc1ccc(C2CNC(=O)C2)cc1OC1CCCC1 (stereo unspecified) | inactive | 
18 | O=C(c1ccc(OCCN2CCCCC2)cc1)c1c(-c2ccc(O)cc2)sc2cc(O)ccc12 | 18700 nM (active) | 
19 | CN(CCOc1ccc(NS(C)(=O)=O)cc1)CCc1ccc(NS(C)(=O)=O)cc1 | inactive | 
20 | COc1cc2c(c(OC)c1OC)-c1ccc(OC)c(=O)cc1[C@@H](NC(C)=O)CC2 | 3.3 nM (active) | 
21 | CS(=O)(=O)CCNCc1ccc(-c2ccc3ncnc(Nc4ccc(OCc5cccc(F)c5)c(Cl)c4)c3c2)o1 | 6620 nM (active) | 
22 | Cc1cnc(C(=O)NCCc2ccc(S(=O)(=O)NC(=O)NC3CCCCC3)cc2)cn1 | inactive | 
23 | O=c1c(O)c(-c2ccc(O)c(O)c2)oc2cc(O)cc(O)c12 | 16.6 nM (active) | 
24 | Nc1nc2c(ncn2COC(CO)CO)c(=O)[nH]1 | 11800 nM (active) | 
25 | Cn1cnc2c1c(=O)[nH]c(=O)n2C | 9350 nM (active) | 
26 | CN1CCN(CCCN2c3ccccc3Sc3ccc(Cl)cc32)CC1 | 132 nM (active) | 
27 | O=C(Nc1ccc([N+](=O)[O-])cc1Cl)c1cc(Cl)ccc1O | 590 nM (active) | 
28 | NC(=O)NO | 1480 nM (active) | 
29 | CC#C[C@]1(O)CC[C@H]2[C@@H]3CCC4=CC(=O)CCC4=C3[C@@H](c3ccc(N(C)C)cc3)C[C@@]21C | 526 nM (active) | 
30 | Nc1ccn([C@H]2CC[C@@H](CO)O2)c(=O)n1 | inactive | 
31 | CCc1cccc2c3c([nH]c12)C(CC)(CC(=O)O)OCC3 (stereo unspecified) | inactive | 

— PubChem BioAssay (NCATS)
